# How the values were obtained:
# [1] = target: T1, Ephrin type-B receptor 1 (Homo sapiens) (UniProt P54762); settings: at 10 µM
# T1 sequence (whole entry): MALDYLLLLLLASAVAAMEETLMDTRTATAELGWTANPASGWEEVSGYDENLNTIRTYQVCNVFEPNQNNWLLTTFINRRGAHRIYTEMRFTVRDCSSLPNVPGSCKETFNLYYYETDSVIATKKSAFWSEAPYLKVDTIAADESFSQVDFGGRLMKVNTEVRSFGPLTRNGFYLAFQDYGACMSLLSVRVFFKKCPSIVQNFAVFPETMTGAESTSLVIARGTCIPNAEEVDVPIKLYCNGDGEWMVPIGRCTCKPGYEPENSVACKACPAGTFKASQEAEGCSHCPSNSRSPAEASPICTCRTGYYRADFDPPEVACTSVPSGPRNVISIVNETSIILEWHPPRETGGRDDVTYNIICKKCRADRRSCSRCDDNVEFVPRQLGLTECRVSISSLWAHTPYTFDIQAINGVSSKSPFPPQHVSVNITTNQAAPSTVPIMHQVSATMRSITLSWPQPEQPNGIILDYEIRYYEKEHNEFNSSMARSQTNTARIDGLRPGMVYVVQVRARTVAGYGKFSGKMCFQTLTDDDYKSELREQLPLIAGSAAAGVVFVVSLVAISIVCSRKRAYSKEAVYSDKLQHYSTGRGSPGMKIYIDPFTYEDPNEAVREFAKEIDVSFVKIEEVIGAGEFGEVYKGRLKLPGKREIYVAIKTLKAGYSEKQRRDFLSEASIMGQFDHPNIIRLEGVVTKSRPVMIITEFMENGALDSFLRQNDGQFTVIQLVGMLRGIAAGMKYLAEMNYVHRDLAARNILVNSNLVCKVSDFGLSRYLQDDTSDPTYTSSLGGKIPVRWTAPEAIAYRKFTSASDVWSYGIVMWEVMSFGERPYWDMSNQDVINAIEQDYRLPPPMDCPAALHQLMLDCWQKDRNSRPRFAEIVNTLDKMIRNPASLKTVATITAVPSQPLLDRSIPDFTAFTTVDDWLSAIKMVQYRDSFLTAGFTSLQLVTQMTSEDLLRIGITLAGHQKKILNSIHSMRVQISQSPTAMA
# [2] = target: T2, Ephrin type-B receptor 2 (Homo sapiens) (UniProt P29323); settings: at 1 µM
# T2 sequence (whole entry): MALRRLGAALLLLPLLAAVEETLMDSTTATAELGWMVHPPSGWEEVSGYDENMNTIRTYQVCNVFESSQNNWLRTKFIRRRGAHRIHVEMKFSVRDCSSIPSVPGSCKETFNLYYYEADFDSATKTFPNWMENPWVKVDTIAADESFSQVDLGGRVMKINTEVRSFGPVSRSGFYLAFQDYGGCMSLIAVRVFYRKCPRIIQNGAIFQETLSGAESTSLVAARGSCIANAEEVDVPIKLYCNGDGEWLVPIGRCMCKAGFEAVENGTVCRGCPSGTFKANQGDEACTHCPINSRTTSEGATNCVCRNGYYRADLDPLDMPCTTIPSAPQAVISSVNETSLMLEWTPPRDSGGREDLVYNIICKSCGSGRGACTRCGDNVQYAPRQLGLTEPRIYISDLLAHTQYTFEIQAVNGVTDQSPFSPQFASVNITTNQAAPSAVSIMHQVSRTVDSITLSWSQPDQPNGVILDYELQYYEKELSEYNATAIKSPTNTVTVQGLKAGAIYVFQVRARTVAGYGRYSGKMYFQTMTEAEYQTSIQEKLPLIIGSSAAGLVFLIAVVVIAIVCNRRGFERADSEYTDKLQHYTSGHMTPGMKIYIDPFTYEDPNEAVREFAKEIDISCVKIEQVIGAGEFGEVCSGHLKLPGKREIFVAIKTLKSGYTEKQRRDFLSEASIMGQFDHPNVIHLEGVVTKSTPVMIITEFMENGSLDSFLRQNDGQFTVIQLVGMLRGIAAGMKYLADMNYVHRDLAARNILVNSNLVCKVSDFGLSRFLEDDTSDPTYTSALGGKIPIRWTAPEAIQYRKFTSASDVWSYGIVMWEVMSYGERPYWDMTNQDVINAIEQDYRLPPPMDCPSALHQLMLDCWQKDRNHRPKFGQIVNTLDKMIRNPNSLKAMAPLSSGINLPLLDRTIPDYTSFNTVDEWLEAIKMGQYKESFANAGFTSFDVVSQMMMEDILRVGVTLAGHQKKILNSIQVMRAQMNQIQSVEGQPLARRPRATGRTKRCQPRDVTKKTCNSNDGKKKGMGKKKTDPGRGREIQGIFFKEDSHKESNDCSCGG
# [3] = target: T2, Ephrin type-B receptor 2 (Homo sapiens); settings: at 10 µM
# [4] = target: T3, Ephrin type-B receptor 3 (Homo sapiens) (UniProt P54753); settings: at 1 µM
# T3 sequence (whole entry): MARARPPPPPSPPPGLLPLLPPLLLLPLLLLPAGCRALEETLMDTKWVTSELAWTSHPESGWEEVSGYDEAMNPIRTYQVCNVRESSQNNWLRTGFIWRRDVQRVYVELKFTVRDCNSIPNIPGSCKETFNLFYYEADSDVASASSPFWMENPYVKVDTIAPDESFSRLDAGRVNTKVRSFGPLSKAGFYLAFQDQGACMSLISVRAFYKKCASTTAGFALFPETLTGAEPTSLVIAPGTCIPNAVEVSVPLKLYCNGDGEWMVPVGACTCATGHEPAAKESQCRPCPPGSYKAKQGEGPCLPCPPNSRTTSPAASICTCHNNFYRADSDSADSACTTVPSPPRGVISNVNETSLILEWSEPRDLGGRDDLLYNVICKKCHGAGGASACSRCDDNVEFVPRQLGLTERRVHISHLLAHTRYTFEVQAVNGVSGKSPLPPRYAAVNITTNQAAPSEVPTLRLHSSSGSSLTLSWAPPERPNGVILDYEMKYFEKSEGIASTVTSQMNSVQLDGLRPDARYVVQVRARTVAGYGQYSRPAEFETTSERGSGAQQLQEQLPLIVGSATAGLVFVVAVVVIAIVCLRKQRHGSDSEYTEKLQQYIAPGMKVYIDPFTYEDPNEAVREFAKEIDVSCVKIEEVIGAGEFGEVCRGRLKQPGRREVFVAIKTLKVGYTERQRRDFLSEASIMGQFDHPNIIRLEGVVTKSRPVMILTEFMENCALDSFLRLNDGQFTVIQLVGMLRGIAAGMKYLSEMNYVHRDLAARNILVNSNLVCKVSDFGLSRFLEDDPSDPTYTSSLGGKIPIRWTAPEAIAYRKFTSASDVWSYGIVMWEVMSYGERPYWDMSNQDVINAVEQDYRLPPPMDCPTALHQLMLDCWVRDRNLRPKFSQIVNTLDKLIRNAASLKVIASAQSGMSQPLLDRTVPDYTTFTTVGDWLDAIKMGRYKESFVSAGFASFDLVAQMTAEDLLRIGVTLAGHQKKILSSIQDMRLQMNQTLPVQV
# [5] = target: T3, Ephrin type-B receptor 3 (Homo sapiens); settings: at 10 µM
# [6] = target: T4, Ephrin type-B receptor 4 (Homo sapiens) (UniProt P54760); settings: at 1 µM
# T4 sequence (whole entry): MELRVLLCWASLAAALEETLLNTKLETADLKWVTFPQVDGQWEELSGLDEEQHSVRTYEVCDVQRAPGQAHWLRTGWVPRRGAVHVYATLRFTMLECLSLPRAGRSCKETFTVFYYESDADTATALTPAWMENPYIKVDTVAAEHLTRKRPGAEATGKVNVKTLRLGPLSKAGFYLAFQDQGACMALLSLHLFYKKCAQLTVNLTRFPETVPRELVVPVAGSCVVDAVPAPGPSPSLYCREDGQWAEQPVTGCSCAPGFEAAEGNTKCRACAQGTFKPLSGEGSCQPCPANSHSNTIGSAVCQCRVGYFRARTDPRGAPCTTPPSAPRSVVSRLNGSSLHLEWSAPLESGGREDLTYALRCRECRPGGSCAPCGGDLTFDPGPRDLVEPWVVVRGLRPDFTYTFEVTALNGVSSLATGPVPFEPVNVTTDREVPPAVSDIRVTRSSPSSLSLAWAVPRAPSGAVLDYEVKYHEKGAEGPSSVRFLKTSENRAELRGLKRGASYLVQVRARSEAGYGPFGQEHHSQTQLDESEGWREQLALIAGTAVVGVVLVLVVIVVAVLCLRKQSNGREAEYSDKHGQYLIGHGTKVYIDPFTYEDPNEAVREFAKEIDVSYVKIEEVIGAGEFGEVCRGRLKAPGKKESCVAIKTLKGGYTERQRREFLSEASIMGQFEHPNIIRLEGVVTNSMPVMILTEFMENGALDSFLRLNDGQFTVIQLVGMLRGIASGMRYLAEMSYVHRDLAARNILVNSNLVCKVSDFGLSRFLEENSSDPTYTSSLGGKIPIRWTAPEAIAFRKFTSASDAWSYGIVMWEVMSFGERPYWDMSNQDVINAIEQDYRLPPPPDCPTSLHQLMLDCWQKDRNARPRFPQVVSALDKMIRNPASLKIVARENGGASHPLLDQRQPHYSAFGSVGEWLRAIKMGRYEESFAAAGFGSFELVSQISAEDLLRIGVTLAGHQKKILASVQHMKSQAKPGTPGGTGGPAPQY
# [7] = target: T4, Ephrin type-B receptor 4 (Homo sapiens); settings: at 10 µM
# [8] = target: Receptor tyrosine-protein kinase erbB-4 (Homo sapiens) (UniProt Q15303); settings: at 1 µM
# Receptor tyrosine-protein kinase erbB-4 (Homo sapiens), sequence (Q15303 whole entry): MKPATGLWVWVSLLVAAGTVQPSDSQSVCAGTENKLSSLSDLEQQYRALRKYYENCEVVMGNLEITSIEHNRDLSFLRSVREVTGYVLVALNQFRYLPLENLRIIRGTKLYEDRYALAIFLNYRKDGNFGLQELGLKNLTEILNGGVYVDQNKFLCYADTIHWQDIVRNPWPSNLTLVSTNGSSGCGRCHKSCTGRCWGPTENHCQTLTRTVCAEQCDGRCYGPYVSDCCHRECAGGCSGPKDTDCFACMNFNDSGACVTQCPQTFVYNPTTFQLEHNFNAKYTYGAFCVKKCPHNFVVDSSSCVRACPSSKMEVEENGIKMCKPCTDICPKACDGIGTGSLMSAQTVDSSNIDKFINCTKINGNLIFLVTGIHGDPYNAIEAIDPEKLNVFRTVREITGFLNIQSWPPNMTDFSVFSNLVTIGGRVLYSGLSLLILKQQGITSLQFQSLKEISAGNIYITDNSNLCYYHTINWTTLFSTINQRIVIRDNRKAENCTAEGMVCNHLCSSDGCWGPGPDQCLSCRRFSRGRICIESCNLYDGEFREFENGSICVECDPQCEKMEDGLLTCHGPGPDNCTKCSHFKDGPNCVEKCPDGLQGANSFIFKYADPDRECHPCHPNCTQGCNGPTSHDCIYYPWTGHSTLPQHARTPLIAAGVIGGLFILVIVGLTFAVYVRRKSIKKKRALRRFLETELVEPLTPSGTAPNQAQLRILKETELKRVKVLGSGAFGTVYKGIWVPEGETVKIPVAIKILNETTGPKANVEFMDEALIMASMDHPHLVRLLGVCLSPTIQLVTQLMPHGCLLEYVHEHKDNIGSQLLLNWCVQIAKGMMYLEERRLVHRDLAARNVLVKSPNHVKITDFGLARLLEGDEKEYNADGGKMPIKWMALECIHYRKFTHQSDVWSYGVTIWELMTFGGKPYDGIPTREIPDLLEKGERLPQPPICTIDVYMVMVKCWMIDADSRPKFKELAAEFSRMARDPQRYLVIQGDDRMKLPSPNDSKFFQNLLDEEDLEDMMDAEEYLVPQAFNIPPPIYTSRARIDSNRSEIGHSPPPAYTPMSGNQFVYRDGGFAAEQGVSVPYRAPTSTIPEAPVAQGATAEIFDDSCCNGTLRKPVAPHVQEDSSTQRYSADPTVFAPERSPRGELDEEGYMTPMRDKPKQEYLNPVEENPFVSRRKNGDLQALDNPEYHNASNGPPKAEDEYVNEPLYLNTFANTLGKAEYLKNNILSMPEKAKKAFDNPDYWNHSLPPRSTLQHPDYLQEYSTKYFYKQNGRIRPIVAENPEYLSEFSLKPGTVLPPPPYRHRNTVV
# [9] = target: Receptor tyrosine-protein kinase erbB-4 (Homo sapiens) (UniProt Q15303); settings: at 10 µM
# [10] = target: Focal adhesion kinase 1 (Homo sapiens) (UniProt Q05397); settings: at 1 µM
# Focal adhesion kinase 1 (Homo sapiens), sequence (Q05397 2-1052 limits assumed): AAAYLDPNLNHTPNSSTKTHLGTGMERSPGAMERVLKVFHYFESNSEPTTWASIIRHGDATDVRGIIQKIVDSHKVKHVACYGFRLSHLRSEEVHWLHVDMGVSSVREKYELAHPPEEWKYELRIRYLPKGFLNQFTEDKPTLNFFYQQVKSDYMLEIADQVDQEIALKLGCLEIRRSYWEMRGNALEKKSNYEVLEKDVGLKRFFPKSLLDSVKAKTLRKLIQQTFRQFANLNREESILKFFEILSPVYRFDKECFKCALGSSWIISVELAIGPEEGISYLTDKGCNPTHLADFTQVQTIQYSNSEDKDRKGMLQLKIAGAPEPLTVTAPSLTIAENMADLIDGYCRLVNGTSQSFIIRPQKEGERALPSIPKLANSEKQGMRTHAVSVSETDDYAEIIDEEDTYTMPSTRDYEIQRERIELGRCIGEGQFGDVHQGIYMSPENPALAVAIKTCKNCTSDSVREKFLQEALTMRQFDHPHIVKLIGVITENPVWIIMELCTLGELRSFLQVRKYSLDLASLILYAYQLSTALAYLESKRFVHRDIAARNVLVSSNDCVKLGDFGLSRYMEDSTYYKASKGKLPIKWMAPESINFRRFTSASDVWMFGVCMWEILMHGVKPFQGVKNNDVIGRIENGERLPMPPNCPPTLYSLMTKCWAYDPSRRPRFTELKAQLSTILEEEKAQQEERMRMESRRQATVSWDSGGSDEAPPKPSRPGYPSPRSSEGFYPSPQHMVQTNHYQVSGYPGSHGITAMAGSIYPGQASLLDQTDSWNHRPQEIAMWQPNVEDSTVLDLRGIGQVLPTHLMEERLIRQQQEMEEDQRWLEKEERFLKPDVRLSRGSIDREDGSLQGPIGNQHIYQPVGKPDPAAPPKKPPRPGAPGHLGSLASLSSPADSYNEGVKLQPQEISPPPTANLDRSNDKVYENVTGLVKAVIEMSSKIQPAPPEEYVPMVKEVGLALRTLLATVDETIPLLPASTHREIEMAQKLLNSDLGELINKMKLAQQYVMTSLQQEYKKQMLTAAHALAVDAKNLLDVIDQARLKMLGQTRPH
compound,measurement,setting,value
Cn1cnc2cc3c(Nc4cccc(Br)c4)ncnc3cc21,residual activity,[1],42%
same,residual activity,[2],77%
same,residual activity,[3],5%
same,residual activity,[4],110% (inactive)
same,residual activity,[5],123%
same,residual activity,[6],31%
same,residual activity,[7],4%
same,residual activity,[8],72%
same,residual activity,[9],75%
same,residual activity,[10],82%
